From PubChem BioAssay AID1159580 (chemical genetic matrix, 2015)
Where “and” joins values, the source holds several entries; their conditions need not be identical. Equal values may be shown once. The whole screen tested about 5,500 compounds, of which about 2,000 (36%) were called active. Inconclusive results (about 18%) are left out. Rule as the data show it: active = normalized growth mostly below about 0.91 (no sharp cut-off); inconclusive = no clear call, values can overlap the other calls; inactive = mostly above about 0.92. Some of the results follow.

Assay: chemical genetic growth profiling, strain panel (AID 1159580);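 also: tested at 20 µM; growth read once vehicle control cultures reached saturation at 30 °C; 1 = growth at the plate median or of vehicle wells; lower values mean less growth of the strain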
Conditions: S. cerevisiae deletion strains, growth OD

Measured: normalized growth

CN1C2CCC1CC(OC(c1ccccc1)c1ccccc1N)C2 (stereo unspecified)
inactive: locus YAL013W, strain DEP1, active compounds read low 0.993 | locus YAL021C, strain ccr4, active compounds read low 0.985 | locus YAL026C, strain drs2, active compounds read low 1.01 | locus YAL030W, strain snc1, active compounds read low 0.994 | locus YAL040C, strain CLN3, active compounds read low 1.01 | locus YBL061C, strain skt5, active compounds read low 0.995 | locus YBR009C, strain hhf1, active compounds read low 0.998 | locus YBR021W, strain FUR4, active compounds read low 0.993 | locus YBR023C, strain chs3, active compounds read low 0.989 | locus YBR171W, strain sec66, active compounds read low 1 | locus YBR229C, strain ROT2, active compounds read low 0.998 | locus YBR231C, strain swc5, active compounds read low 1 | locus YBR279W, strain paf1, active compounds read low 1 | locus YCL011C, strain gbp2, active compounds read low 1 | locus YCL016C, strain dcc1, active compounds read low 0.994 | locus YCL029C, strain bik1, active compounds read low 1.03 | locus YCL061C, strain MRC1 (second series), active compounds read low 1 | locus YCL061C, strain MRC1, active compounds read low 0.997 | locus YCL069W, strain vba3, active compounds read low 1 | locus YCR088W, strain abp1, active compounds read low 0.997 | locus YDL005C, strain med2, active compounds read low 0.99 | locus YDL035C, strain GPR1, active compounds read low 1.01 | locus YDL040C, strain nat1, active compounds read low 0.991 | locus YDL074C, strain BRE1, active compounds read low 1 | locus YDL101C, strain DUN1, active compounds read low 1.01 | locus YDL134C, strain PPH21, active compounds read low 1.01 | locus YDL185W, strain tfp1, active compounds read low 1.01 | locus YDL192W, strain arf1, active compounds read low 1.02 | locus YDR001C, strain nth1, active compounds read low 1.01 | locus YDR069C, strain doa4, active compounds read low 1 | locus YDR101C, strain arx1, active compounds read low 1.01 | locus YDR137W, strain rgp1, active compounds read low 0.98 | locus YDR150W, strain NUM1, active compounds read low 1.01 | locus YDR159W, strain sac3, active compounds read low 1 | locus YDR162C, strain NBP2, active compounds read low 1 | locus YDR195W, strain ref2 0.976 | locus YDR297W, strain sur2, active compounds read low 1.01 | locus YDR318W, strain mcm21, active compounds read low 1.01 | locus YDR334W, strain swr1, active compounds read low 1 | locus YDR335W, strain msn5, active compounds read low 0.996 | locus YDR363W, strain ESC2, active compounds read low 0.962 | locus YDR388W, active compounds read low 1.01 | locus YDR392W, strain spt3, active compounds read low 1.01 | locus YDR502C, strain sam2, active compounds read low 1.01 | locus YEL003W, strain gim4, active compounds read low 1.01 | locus YEL037C, strain rad23, active compounds read low 1 | locus YEL061C, strain CIN8 (second series), active compounds read low 1.03 | locus YEL061C, strain CIN8, active compounds read low 1 | locus YER002W, strain NOP16, active compounds read low 1 | locus YER015W, strain faa2, active compounds read low 0.987 | locus YER016W, strain bim1, active compounds read low 0.991 | locus YER110C, active compounds read low 1.01 | locus YER111C, strain swi4, active compounds read low 0.989 | locus YER155C, strain BEM2 (second series), active compounds read low 0.988 | locus YER155C, strain BEM2, active compounds read low 0.996 | locus YER167W, strain BCK2, active compounds read low 1.02 | locus YFR010W, strain ubp6, active compounds read low 0.996 | locus YGL078C, strain dbp3, active compounds read low 1.01 | locus YGL086W, strain mad1, active compounds read low 1.01 | locus YGL167C, strain pmr1, active compounds read low 0.999 | locus YGL173C, strain kem1, active compounds read low 0.999 | locus YGL227W, strain vid30, active compounds read low 0.991 | locus YGL240W, strain doc1, active compounds read low 0.997 | locus YGL248W, strain PDE1, active compounds read low 1.01 | locus YGL253W, strain hxk2, active compounds read low 0.998 | locus YGR078C, strain PAC10, active compounds read low 1.01 | locus YGR135W, strain pre9, active compounds read low 1.01 | locus YGR229C, strain SMI1, active compounds read low 0.992 | locus YGR252W, strain gcn5, active compounds read low 1 | locus YHR013C, strain ard1, active compounds read low 0.979 | locus YHR027C, strain rpn1, active compounds read low 0.999 | locus YHR030C, strain SLT2, active compounds read low 1.01 and 0.978 | locus YHR079C, strain IRE1 (second series), active compounds read low 1.01 | locus YHR079C, strain IRE1, active compounds read low 0.991 | locus YHR094C, strain hxt1, active compounds read low 1.01 | locus YHR129C, strain ARP1, active compounds read low 1.01 | locus YHR142W, strain chs7, active compounds read low 1 | locus YHR200W, strain rpn10, active compounds read low 1.02 | locus YIL066C, strain RNR3, active compounds read low 0.994 | locus YIL073C, strain SPO22, active compounds read low 1.05 | locus YIL125W, strain kgd1, active compounds read low 1 | locus YIR030C, strain dcg1, active compounds read low 1.01 | locus YJL092W, strain hpr5, active compounds read low 1.01 | locus YJL095W, strain BCK1 (second series), active compounds read low 1.01 | locus YJL095W, strain BCK1, active compounds read low 1 and 0.969 | locus YJL115W, strain asf1, active compounds read low 0.997 | locus YJL129C, strain trk1, active compounds read low 1.01 | locus YJL134W, strain LCB3, active compounds read low 1.01 | locus YJL154C, strain vps35, active compounds read low 1 | locus YJL164C, strain tpk1, active compounds read low 1 | locus YJL166W, strain qcr8, active compounds read low 1.02 | locus YJL168C, strain set2, active compounds read low 1.01 | locus YJL187C, strain SWE1 (second series), active compounds read low 1.01 | locus YJL187C, strain SWE1, active compounds read low 0.998 | locus YJR043C, strain POL32, active compounds read low 1.02 | locus YJR066W, strain TOR1, active compounds read low 0.926
